Measured values from article PMC7862700, “An all-to-all approach to the identification of sequence-specific readers for epigenetic DNA modifications on cytosine”.

Key:
Test in all cases: DAPPL (digital affinity profiling via proximity ligation, sequencing); 10 mM Tris-HCl pH 7.5, 50 mM NaCl, 1 mM DTT, 4% glycerol, room temperature, 30 min; GST-TFs on glutathione beads, 16-mer random dsDNA library, 0.1% formaldehyde crosslink after washing; high values mean tight binding
[1] = biological target: T1, FEV (Homo sapiens, UniProt Q99581 1-238); details: protein: recombinant; tags: N-terminal GST; dsDNA, one strand shown
T1 sequence: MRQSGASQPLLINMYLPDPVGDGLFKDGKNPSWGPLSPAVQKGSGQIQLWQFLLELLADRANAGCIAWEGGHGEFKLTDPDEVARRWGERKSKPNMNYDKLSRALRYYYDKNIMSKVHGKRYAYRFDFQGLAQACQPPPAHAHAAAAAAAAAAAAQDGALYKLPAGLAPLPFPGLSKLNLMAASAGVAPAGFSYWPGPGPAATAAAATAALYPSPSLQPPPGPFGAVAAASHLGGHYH
In short: (§1)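 Pools were built from human transcription factors expressed in yeast as GST fusions, captured on glutathione beads and DNA-barcoded, along with a tag-only sample. Incubation with 200 nmole of a 16-mer random double-stranded DNA library lasted 30 min at room temperature in Tris/NaCl/DTT/glycerol buffer, and was followed by washing, 0.1% formaldehyde crosslinking, proximity ligation, PCR amplification and Illumina NextSeq500 sequencing. Binding signal is the quotient of each hexamer's read frequency for a factor and its frequency for the tag-only sample.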

[2] = biological target: ETV5 (Homo sapiens, UniProt P41161 1-510); details: protein: recombinant; tags: N-terminal GST; dsDNA, one strand shown
Chain of ETV5 (P41161 whole entry): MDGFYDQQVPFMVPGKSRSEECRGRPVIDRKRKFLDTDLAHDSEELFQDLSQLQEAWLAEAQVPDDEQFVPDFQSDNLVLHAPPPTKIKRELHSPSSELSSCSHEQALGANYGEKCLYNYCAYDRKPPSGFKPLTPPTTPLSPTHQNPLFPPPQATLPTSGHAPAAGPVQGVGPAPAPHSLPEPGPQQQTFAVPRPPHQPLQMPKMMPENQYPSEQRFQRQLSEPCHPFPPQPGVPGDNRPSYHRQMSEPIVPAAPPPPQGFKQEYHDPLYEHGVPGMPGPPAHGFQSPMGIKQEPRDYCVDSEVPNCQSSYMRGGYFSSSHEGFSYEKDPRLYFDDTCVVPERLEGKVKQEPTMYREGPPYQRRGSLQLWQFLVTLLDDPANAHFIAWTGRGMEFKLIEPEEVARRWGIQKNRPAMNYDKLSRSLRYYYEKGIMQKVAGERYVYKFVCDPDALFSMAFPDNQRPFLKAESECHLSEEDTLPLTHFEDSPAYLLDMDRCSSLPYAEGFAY
In short: as §1

[3] = biological target: HSF1 (Homo sapiens, UniProt Q00613 1-529); details: protein: recombinant; tags: N-terminal GST; chain copies: 3; dsDNA, one strand shown
Chain of HSF1 (Q00613 whole entry): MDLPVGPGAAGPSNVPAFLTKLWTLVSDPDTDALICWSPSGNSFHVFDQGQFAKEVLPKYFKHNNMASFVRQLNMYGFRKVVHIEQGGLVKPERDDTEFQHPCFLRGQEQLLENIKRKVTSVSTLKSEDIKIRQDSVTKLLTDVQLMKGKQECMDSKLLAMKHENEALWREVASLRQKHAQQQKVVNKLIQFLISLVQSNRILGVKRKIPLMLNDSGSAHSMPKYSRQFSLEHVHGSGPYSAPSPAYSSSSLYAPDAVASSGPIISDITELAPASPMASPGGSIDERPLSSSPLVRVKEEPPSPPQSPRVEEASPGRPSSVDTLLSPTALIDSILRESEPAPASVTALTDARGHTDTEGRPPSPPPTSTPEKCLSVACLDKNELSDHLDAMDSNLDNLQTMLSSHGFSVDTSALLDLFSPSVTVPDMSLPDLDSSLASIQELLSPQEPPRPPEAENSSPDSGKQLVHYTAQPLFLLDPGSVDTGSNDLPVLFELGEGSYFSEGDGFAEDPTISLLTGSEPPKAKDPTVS
In short: as §1

[4] = biological target: T2, SPIC (Homo sapiens, UniProt Q8N5J4 1-248); details: protein: recombinant; tags: N-terminal GST; dsDNA, one strand shown
T2 sequence: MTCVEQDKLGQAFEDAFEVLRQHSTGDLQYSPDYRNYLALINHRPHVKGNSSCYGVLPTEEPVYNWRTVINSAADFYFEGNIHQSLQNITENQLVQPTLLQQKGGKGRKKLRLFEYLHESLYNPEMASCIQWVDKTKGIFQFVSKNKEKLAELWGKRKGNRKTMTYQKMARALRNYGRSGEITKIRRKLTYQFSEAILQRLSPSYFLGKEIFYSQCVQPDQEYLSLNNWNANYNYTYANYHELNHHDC
In short: as §1

[5] = biological target: ELF4 (Homo sapiens, UniProt Q99607 1-663); details: protein: recombinant; tags: N-terminal GST; dsDNA, one strand shown
Chain of ELF4 (Q99607 whole entry): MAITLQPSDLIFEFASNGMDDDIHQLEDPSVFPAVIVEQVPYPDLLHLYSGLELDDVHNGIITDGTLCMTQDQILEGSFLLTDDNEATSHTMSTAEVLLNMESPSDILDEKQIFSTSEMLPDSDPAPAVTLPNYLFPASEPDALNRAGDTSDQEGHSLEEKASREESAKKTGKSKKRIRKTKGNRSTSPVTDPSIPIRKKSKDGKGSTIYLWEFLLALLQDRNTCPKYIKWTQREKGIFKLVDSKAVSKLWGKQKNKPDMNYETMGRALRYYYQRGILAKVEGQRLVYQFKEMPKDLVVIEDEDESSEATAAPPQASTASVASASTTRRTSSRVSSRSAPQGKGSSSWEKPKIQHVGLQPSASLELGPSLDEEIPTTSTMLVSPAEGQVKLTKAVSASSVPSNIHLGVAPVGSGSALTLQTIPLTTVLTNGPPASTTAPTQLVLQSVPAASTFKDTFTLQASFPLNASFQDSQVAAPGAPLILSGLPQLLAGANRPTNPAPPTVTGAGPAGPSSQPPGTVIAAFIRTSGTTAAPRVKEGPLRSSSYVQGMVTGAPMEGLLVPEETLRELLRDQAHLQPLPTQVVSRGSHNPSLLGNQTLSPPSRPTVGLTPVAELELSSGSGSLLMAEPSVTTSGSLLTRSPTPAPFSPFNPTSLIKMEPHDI
In short: as §1

[6] = biological target: T3, ELK4 (Homo sapiens, UniProt P28324-2 1-405); details: protein: recombinant; tags: N-terminal GST; dsDNA, one strand shown
T3 sequence: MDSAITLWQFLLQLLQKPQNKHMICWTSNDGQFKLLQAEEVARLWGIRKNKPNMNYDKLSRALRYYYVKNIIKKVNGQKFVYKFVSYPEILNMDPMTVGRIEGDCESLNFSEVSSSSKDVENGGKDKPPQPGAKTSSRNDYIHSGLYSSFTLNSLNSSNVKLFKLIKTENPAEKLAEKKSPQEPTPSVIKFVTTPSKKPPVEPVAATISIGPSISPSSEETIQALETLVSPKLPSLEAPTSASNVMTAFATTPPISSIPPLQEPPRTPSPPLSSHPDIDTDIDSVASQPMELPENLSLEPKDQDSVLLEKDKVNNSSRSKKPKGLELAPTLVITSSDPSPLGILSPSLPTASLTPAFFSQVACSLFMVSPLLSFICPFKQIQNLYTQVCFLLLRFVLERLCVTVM
In short: as §1

[7] = biological target: T4, ETV2 (Homo sapiens, UniProt O00321 1-342); details: protein: recombinant; tags: N-terminal GST; dsDNA, one strand shown
T4 sequence: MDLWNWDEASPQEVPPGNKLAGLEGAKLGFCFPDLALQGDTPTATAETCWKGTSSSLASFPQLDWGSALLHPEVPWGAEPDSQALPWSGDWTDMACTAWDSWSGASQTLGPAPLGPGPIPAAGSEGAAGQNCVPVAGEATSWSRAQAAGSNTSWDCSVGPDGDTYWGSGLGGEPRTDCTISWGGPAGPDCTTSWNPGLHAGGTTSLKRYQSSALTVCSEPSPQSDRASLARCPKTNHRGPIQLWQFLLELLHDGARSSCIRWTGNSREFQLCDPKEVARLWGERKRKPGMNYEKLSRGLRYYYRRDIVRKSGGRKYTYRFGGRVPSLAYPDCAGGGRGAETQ
In short: as §1

[8] = biological target: T5, ELF3 (Homo sapiens, UniProt P78545 1-371); details: protein: recombinant; tags: N-terminal GST; dsDNA, one strand shown
T5 sequence: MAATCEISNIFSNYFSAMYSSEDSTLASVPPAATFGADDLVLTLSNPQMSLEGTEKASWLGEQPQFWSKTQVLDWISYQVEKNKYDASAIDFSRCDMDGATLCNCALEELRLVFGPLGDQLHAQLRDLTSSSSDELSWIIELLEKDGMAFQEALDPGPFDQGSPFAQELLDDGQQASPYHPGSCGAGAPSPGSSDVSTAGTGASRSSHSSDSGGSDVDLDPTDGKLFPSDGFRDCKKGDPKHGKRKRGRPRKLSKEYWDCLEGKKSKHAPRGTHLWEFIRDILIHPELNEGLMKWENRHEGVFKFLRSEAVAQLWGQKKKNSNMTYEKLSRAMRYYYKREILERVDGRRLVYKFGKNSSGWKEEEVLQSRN
In short: as §1

[9] = biological target: CRX (Homo sapiens, UniProt O43186 1-299); details: protein: recombinant; tags: N-terminal GST; dsDNA, one strand shown
Chain of CRX (O43186 whole entry): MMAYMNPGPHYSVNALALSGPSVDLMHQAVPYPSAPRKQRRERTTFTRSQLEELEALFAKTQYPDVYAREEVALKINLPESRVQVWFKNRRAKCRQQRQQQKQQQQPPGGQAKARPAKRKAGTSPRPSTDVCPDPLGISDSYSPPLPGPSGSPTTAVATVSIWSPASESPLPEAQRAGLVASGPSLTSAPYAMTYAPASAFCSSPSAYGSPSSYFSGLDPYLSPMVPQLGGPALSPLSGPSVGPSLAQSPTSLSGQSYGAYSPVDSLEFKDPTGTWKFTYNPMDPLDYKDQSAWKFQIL
In short: as §1

[10] = biological target: ETV1 (Homo sapiens, UniProt P50549 1-477); details: protein: recombinant; tags: N-terminal GST; dsDNA, one strand shown
Chain of ETV1 (P50549 whole entry): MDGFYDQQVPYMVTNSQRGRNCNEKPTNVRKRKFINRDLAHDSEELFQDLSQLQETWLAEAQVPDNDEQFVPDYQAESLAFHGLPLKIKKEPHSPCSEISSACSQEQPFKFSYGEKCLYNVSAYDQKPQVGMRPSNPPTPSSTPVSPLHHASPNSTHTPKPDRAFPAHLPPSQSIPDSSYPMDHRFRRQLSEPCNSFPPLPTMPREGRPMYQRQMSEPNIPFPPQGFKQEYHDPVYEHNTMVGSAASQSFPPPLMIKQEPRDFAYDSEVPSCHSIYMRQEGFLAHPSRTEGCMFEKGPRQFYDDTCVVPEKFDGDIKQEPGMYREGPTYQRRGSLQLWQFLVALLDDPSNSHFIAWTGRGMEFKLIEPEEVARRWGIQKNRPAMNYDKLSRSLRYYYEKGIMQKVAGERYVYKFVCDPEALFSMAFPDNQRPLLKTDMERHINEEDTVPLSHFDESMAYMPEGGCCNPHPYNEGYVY
In short: as §1

## GTATCT
[1]
  binding signal: 1.14 fold enrichment (6-mer frequency, TF over GST control)
[2]
  binding signal: 1.11 fold enrichment (6-mer frequency, TF over GST control)
[3]
  binding signal: 1.15 fold enrichment (6-mer frequency, TF over GST control)
[4]
  binding signal: 1.15 fold enrichment (6-mer frequency, TF over GST control)
[5]
  binding signal: 1.14 fold enrichment (6-mer frequency, TF over GST control)
[6]
  binding signal: 1.22 fold enrichment (6-mer frequency, TF over GST control)
[7]
  binding signal: 1.23 fold enrichment (6-mer frequency, TF over GST control)
[8]
  binding signal: 1.26 fold enrichment (6-mer frequency, TF over GST control)
[9]
  binding signal: 1.02 fold enrichment (6-mer frequency, TF over GST control)
[10]
  binding signal: 1.15 fold enrichment (6-mer frequency, TF over GST control)
